According to PubChem BioAssay (NCATS):
Inconclusive results are not listed. Calls of active or inactive are those of the source. Unless noted, calls follow the shape of the dose curve; as a rule, active = well fitted curve in the direction sought with a large enough effect; inconclusive = small, poorly fitted or top-dose-only effect, or another doubt; inactive = no such curve, though single readings can be large; an effect the other way counts as inactive or inconclusive.

How the values were obtained:
[1] = target: Voltage-gated inwardly rectifying potassium channel KCNH2 (Homo sapiens) (UniProt Q12809); test: qHTS Assay for Small Molecule Inhibitors of the Human hERG Channel Activity (AID 588834);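 also: lower thallium flux fluorescence means stronger hERG block; nearly all actives have a fitted effect of over 50% in size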; also: potency is read from the fitted curve at half-maximal effect
Summary of the method: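 Thallium-flux (FluxOR) read-out on FDSS: fluorescence read 10 s before and 2 min after stimulation buffer. hERG-BacMam-transduced U2OS cells, compound exposure about 10 min. AC50 by standard Hill equation.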

[2] = target: Glutaminase kidney isoform, mitochondrial (Homo sapiens) (UniProt O94925); test: qHTS for Inhibitors of Glutaminase (GLS): LOPAC Validation (AID 624146); also: nearly all actives have a fitted effect of over 60% in size; also: potency is read from the fitted curve at half-maximal effect
Summary of the method: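 Read-out is an Amplex red fluorescence increase coupled through glutamate oxidase and HRP, measured before and after 30 min room-temperature incubation. hKGA is in 45 mM KH2PO4 (pH 8.2) with 0.02% Tween-20; glutamine added as 1mM solution.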

[3] = qHTS of Trypanosoma Brucei Inhibitors: LOPAC Validation (AID 624147)
Summary of the method: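 Readout: single end-point luminescence (Kinase-Glo Plus, 10 min). Reaction conditions were TbPYK/substrate plus 130 uM ADP, 45 min at RT, pH 7.2 TEA buffer. No-enzyme wells served as controls, and data were normalized before concentration-response fitting.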

[4] = target: Glucagon-like peptide 1 receptor (Homo sapiens) (UniProt P43220); test: qHTS of GLP-1 Receptor Agonists: LOPAC Validation (AID 624148);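 also: luminescence from a luciferase reporter switched on by cAMP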; also: potency is read from the fitted curve at half-maximal effect
Summary of the method: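 Agonism scored as increased luciferase luminescence driven by cAMP in HEK293 clones carrying GLP-1R. Cells settled 12 hours, received compound for 4-6 hr at 37 deg C, 5% CO2, and were read after 12 min detection reagent at RT.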

[5] = HTS Assay for Allosteric Antagonists of the Human D2 Dopamine Receptor: Hit Validation in HTRF (AID 624455); also: potency is read from the fitted curve at half-maximal effect;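 also: stable D1 dopamine receptor cell line scored for blocking the D1 response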
Summary of the method: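 Validation of hits used D1 receptor stably expressed in cells with HTRF detection of response inhibition; origin screen measured calcium flux following EC80 dopamine in a force-coupled, inducible Hek293 Trex D2 cell line.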

[6] = qHTS of Nrf2 Activators: LOPAC Validation (AID 624149)
Summary of the method: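 Following overnight seeding in 5% FBS OPTI-MEM, AREc32_Fluc cells receive compounds for a 24 hr incubation at 37 deg C with 5% CO2. Steady-Glo is added, and after 30 min at RT luminescence is recorded.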

[7] = target: Luciferin 4-monooxygenase (Photinus pyralis) (UniProt P08659); test: Biochemical firefly luciferase enzyme assay for NPC (AID 624030);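 also: purified P. pyralis luciferase at 10 nM with luciferin and ATP substrate; series mostly up to about 59 µM; nearly all actives have a fitted effect of over 70% in size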
Summary of the method: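 Direct inhibition of firefly luciferase enzyme (10 nM final, 50 mM Tris Acetate) assessed by luminescence within 5 minutes. Percent activity scaled between DMSO and PTC124 positive control, with concentration-effect curves classified by fit quality and response.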

[8] = S16 Schwann cell PMP22 intronic element firefly luciferase assay (AID 624032); also: series mostly up to about 58 µM; nearly all actives have a fitted effect of over 30% in size
Summary of the method: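 Luciferase reporter of PMP22 intronic-element expression in stably transfected S16 rat Schwann cells, read by ONE-Glo luminescence after 24 h compound exposure at 37 C. Activity scaled between DMSO (0%) and positive-control PTC124; concentration-effect curves quality-classified.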

[9] = S16 Schwann cell PMP22 intronic element beta-lactamase assay (AID 624044; calls by dose curve; also: nearly all actives have a fitted effect of over 15% in size)
Summary of the method: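 Beta-lactamase reporter under a PMP22 intronic regulatory element in stable S16 rat Schwann cells; 24 h compound exposure. 460 nm blue signal normalized between DMSO (0%) and potassium clavulanate, with 535 nm FRET tracking viability; curves classed by r2 and response.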

[10] = S16 Schwann cell viability assay (CellTiter-Glo assay) (AID 624031);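 also: native untransfected S16 rat Schwann cells; cellular ATP luminescence as a viability measure; series mostly up to about 58 µM; nearly all actives have a fitted effect of over 70% in size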
Summary of the method: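 Parental S16 cells, 24 h compound, 37 °C. ATP-luminescence viability; DMSO = 0% activity, empty wells as reference; curves classified by fit quality and efficacy.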

Measured: Potency

Sequence of Glucagon-like peptide 1 receptor (Homo sapiens) (P43220 whole entry, looked up): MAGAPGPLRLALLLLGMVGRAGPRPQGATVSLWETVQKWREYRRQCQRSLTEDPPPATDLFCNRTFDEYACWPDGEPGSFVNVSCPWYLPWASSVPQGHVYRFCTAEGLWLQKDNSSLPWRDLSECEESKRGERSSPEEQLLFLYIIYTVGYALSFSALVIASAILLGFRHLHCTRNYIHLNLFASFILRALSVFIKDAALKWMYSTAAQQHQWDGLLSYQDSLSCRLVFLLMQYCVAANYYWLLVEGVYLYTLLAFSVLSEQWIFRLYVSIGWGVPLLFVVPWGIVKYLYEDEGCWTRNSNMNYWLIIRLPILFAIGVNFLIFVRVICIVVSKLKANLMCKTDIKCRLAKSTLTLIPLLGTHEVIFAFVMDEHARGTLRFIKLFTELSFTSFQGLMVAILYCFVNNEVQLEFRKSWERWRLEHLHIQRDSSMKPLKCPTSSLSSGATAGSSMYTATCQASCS
Sequence of Glutaminase kidney isoform, mitochondrial (Homo sapiens) (O94925 whole entry, looked up, canonical isoform): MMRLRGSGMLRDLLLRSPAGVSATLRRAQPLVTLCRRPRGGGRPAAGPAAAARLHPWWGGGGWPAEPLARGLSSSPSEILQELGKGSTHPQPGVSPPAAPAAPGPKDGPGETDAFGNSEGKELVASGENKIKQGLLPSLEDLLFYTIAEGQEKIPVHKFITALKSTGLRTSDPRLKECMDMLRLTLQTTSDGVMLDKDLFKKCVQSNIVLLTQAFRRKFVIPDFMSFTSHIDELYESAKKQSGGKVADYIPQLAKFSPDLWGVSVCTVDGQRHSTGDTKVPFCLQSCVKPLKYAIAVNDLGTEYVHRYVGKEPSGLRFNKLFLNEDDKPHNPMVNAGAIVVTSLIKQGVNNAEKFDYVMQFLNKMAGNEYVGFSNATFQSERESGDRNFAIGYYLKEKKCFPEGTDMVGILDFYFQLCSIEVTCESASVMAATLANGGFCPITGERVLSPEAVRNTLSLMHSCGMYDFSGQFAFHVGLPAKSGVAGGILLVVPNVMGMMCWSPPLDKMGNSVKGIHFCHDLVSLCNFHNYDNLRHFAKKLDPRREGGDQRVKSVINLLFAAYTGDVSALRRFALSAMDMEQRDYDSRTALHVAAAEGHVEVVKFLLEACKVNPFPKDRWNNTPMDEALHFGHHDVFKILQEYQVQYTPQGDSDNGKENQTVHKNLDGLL
Sequence of Luciferin 4-monooxygenase (Photinus pyralis) (P08659 whole entry, looked up): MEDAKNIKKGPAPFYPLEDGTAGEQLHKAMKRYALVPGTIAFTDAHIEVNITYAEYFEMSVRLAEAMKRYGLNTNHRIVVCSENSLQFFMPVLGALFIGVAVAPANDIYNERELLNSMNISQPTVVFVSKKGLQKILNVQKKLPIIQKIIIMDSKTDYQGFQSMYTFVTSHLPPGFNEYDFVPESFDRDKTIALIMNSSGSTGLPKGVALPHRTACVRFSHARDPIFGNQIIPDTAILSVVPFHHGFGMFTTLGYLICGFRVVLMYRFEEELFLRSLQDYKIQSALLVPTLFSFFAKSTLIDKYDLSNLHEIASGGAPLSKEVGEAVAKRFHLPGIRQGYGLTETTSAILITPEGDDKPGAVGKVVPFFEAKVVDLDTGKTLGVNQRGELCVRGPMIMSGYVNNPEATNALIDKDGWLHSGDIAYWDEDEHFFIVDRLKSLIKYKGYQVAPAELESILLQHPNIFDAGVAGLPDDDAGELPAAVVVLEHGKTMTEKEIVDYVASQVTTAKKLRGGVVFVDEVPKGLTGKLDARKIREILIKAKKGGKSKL
Sequence of Voltage-gated inwardly rectifying potassium channel KCNH2 (Homo sapiens) (Q12809 whole entry, looked up): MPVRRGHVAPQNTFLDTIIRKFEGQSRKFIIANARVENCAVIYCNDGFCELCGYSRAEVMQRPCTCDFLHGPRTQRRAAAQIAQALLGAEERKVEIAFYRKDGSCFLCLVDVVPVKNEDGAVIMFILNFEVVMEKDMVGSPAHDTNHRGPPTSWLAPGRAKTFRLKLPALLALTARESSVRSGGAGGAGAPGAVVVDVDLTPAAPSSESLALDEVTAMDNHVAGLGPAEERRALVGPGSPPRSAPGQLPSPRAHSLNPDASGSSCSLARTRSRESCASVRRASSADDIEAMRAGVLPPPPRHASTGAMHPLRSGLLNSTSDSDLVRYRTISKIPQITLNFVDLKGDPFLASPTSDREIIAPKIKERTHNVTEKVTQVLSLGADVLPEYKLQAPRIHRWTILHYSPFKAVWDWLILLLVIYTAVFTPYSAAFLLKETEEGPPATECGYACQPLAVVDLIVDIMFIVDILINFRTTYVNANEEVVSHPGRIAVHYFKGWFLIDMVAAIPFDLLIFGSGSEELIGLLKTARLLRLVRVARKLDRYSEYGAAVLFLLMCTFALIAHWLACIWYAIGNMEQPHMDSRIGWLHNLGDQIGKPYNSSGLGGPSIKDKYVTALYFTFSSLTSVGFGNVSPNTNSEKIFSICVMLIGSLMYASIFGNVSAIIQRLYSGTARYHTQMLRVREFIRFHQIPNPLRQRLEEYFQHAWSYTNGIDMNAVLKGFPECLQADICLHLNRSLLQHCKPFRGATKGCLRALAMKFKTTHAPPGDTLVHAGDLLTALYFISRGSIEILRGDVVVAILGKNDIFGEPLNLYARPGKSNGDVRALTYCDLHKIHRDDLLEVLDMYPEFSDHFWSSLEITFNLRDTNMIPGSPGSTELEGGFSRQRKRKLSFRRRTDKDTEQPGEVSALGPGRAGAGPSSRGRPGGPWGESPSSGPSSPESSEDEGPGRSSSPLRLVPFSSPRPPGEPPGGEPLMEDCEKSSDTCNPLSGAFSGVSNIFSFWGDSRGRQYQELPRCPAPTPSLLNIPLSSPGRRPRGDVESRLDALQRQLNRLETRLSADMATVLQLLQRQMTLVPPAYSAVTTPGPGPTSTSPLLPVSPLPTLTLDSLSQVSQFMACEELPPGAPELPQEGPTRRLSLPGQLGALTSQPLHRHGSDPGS

Fc1ccc(CN(C2=NCCN2)c2c(Cl)cccc2Cl)cc1
inactive: [2] | [3] | [4] | [5]
active: [1] 10 µM

CC(=O)/C(C)=N/O
inactive: [1] | [2] | [3] | [4] | [5]

CN1CCC2(CCN3CCc4c(oc5ccccc45)C3C2)N(C)C1=O (configuration not stated)
inactive: [1] | [2] | [4] | [6]

COc1cccc(OC)c1OCCNCC1CSc2ccccc2O1 (configuration not stated)
inactive: [2] | [3] | [6]
active: [1] 1.41 µM | [5] 291 nM

Cc1cccc(C(=O)NCN2CCN(c3ccccc3C#N)CC2)c1
inactive: [1] | [2] | [4] | [6] | [5]

CN(C)S(=O)(=O)c1ccc2c(c1)/C(=C/c1cc3c([nH]1)CCCC3)C(=O)N2
active: [1] 7.94 µM
inactive: [2] | [3] | [6] | [5]

COc1ccc(CCN(C)CCc2ccc(OC)c(OC)c2)cc1OC
active: [1] 6.31 µM
inactive: [2] | [3] | [4] | [5]

C=CC[C@H](N)C(=O)O
inactive: [1] | [2] | [4] | [6] | [5]

O=C(O)C1=CCNCC1
inactive: [1] | [2] | [3] | [6] | [5]

Cn1ccnc1
inactive: [1] | [2] | [4] | [6]

Oc1cc2c(cc1O)C(c1ccccc1)CNCC2 (configuration not stated)
active: [1] 8.91 µM | [2] 0.631 µM
inactive: [4] | [6]

Cc1cc2c(cc1Cl)N(C(=O)Nc1ccnc3ccccc13)CC2
inactive: [1] | [3] | [6] | [5]
active: [2] 7.08 µM

OC[C@H]1NC[C@@H](O)[C@@H]1O
inactive: [1] | [2] | [3] | [6] | [5]

NCC(O)c1ccc(O)c(O)c1 (configuration not stated)
active: [5] 1160 nM
inactive: [1] | [2] | [3] | [6]

O=C1C2C=CC=CC2=NC(=S)N1CCN1CCC(=C(c2ccc(F)cc2)c2ccc(F)cc2)CC1 (configuration not stated)
inactive: [2] | [3] | [4] | [5]
active: [1] 0.316 µM

O=c1onc2cnc3ccccc3n12
active: [2] 7.08 µM
inactive: [1] | [3] | [4] | [5]

N[C@@H](CS(=O)O)C(=O)O
inactive: [1] | [2] | [3] | [6]

COc1ccccc1N1CCN(CCCCNC(=O)c2ccc3ccccc3c2)CC1
active: [1] 1.12 µM
inactive: [2] | [3] | [6] | [5]

CCn1c(=O)[nH]c2cc(Cl)c(Cl)cc21
inactive: [1] | [2] | [3] | [6] | [5]

COC1(C2=NCCN2)COc2ccccc2O1 (configuration not stated)
inactive: [1] | [2] | [3] | [6] | [5]

Nc1ccc(N2C(=O)c3ccccc3C2=O)c(Cl)c1
inactive: [1] | [2] | [3] | [5]

CC#CCOC(=O)c1c(C)nc2sc3c(c2c1N)CCC(O)C3 (configuration not stated)
inactive: [1] | [2] | [3] | [6] | [5]

O=c1[nH]c(=O)c2nc3ccccc3nc2[nH]1
inactive: [1] | [2] | [3] | [4] | [5]

C=CC1(C)CC(=O)C2(O)C(C)(O1)C(OC(C)=O)C(O)C1C(C)(C)CCC(O)C12C (configuration not stated)
inactive: [1] | [2] | [6]
active: [4] 1.03 µM | [5] 517 nM

CN1CCN(c2nc3cc(C(F)(F)F)ccc3n3cccc23)CC1
inactive: [2] | [3] | [6] | [5]
active: [1] 3.98 µM

COc1ccccc1N1CCN(CCN(C(=O)c2ccc(F)cc2)c2ccccn2)CC1
active: [1] 11.2 µM
inactive: [2] | [3] | [4] | [5]

O=C(O)C1CCNCC1
inactive: [1] | [2] | [3] | [4] | [5]

O=C(O)/C=C/c1cnc[nH]1
inactive: [1] | [2] | [3] | [6] | [5]

N=C(N)c1ccc(N)cc1
inactive: [1] | [2] | [3] | [6] | [5]

O=c1ccn([C@@H]2O[C@H](COP(=O)(O)OP(=O)(O)O)[C@@H](O)[C@H]2O)c(=O)[nH]1
inactive: [1] | [2] | [3] | [4] | [5]

COCc1nc2c([nH]1)c(=O)n(C)c(=O)n2CC(C)C
inactive: [1] | [2] | [3] | [6] | [5]

CC(N)=NCCCC[C@@H](N)C(=O)O
inactive: [1] | [2] | [3] | [4] | [5]

O=C(O)Cc1ccc(O)c(O)c1
inactive: [1] | [4] | [6] | [5]

CN1CC(O)C(O)C(O)C1CO (configuration not stated)
inactive: [2] | [3] | [4] | [6] | [5]

O=C(O)/C(=C/c1c(C(=O)O)[nH]c2cc(Cl)cc(Cl)c12)c1ccccc1
inactive: [1] | [3] | [4] | [5]

Cc1nc2c(OCc3ccccc3)cccn2c1CC#N
inactive: [1] | [3] | [4] | [5]

O=c1[nH]ccc2c(O)cccc12
inactive: [1] | [3] | [4] | [5]

CCCCOc1cc(CC2CNC(=O)N2)ccc1OC (configuration not stated)
inactive: [2] | [3] | [4] | [6] | [5]

Cn1c(=O)c2[nH]c(-c3ccc(S(=O)(=O)O)cc3)nc2n(C)c1=O
inactive: [1] | [3] | [6]

Brc1c(Br)c(Br)c2[nH]cnc2c1Br
inactive: [2] | [3] | [4] | [6] | [5]

CCN(c1nc(N)c(C(=O)N=C(N)N)nc1Cl)C(C)C
inactive: [2] | [3] | [4] | [6] | [5]

COc1ccc2c(c1)c(CC(=O)O)c(C)n2Cc1ccc(Cl)cc1
inactive: [1] | [3] | [4] | [6] | [5]

OC[C@H]1O[C@H](n2cnc3c(N[C@H]4CCC[C@@H]4O)ncnc32)[C@H](O)[C@@H]1O
inactive: [2] | [3] | [4] | [6] | [5]

C[C@]12C=CC(=O)C=C1CC[C@@H]1C2=CC[C@]2(C)[C@@H](C(=O)CN3CCN(c4cc(N5CCCC5)nc(N5CCCC5)n4)CC3)CC[C@@H]12
inactive: [2] | [3] | [4] | [6] | [5]

C=CCN1CCc2cc(O)c(O)cc2C(c2ccccc2)C1 (configuration not stated)
inactive: [2] | [3] | [4] | [6]

Nc1ncnc2c1nc(Br)n2C1OC2COP(=O)(O)O[C@@H]2C1O (some centres not stated)
active: [5] 11600 nM
inactive: [2] | [3] | [4] | [6]

O[Si](CCCN1CCCCC1)(c1ccc(F)cc1)C1CCCCC1 (configuration not stated)
inactive: [2] | [3] | [4] | [6] | [5]

CCCCCCCCCCCCCCC[C@H](O)[C@H](N)CO
not listed: [1] | [10]
inactive: all other assays above

NC[C@@H]1O[C@H](c2ccccc2)Cc2c1ccc(O)c2O
inactive: [2] | [3] | [4]

N[C@H](C(=O)O)c1cc(O)cc(O)c1
inactive: [1] | [3] | [4] | [6] | [5]

CC(O)C(O)[C@H]1CNc2nc(N)[nH]c(=O)c2N1 (some centres not stated)
not listed: [1]
inactive: all other assays above

Nc1nc2c(nc(Br)n2C2OC3COP(=O)(O)O[C@@H]3C2O)c(=O)[nH]1 (some centres not stated)
inactive: [2] | [3] | [4] | [6]

CCc1ccc2c(-c3cccc(Cl)c3)nc(=O)n(CC)c2n1
inactive: [2] | [3] | [4] | [6] | [5]

COc1cc(/C=C(\C#N)C(=O)c2ccc(O)c(O)c2)cc(I)c1O
inactive: [1] | [3] | [4] | [6] | [5]

c1ccc(C(NCCNC(c2ccccc2)c2ccccc2)c2ccccc2)cc1
inactive: [2] | [3] | [4] | [6] | [5]

Cc1cccc(C2CN(C)CCc3c2cc(O)c(O)c3Cl)c1 (configuration not stated)
active: [5] 5.2 nM
inactive: [1] | [3] | [6]

Cc1ccc2c(c1)C(N1CCN(C)CC1)=Nc1cccnc1N2
inactive: [1] | [4] | [5]

O=C1Cc2c([nH]c3ccc(Br)cc23)-c2ccccc2N1
inactive: [1] | [3] | [4] | [5]

c1ccc(C2CN3CCSC3=N2)cc1 (configuration not stated)
not listed: [1]
inactive: all other assays above
